{"source": "PubChem BioAssay (NCI)", "note": "Compounds without any hit were thinned out: in the full panel of roughly 79,000, 15% have a hit. The source made the active and inactive calls. Cut-off read from the data, not from the text of the source: active = growth inhibition above about 70%; inactive = the rest."}
{"test": "NCI Yeast Anticancer Drug Screen. Data for the bub3 strain (AID 167)", "settings": "S. cerevisiae bub3 mutant strain, at 50.0 µM (retest, dose inferred, filed as 5.0), stronger effect = higher value", "how_it_was_run": "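Steps: expose the mutant yeast strain to compound; grow alongside vehicle-treated cultures; measure growth; express inhibition against the vehicle cultures.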"}
{"molecule": "Cc1ccccc1NC(=S)Nc1ccccc1O", "growth inhibition": "98% (active)"}
{"molecule": "c1cc2cc(Cc3ccc4[nH]ccc4c3)ccc2[nH]1", "growth inhibition": "16% (inactive)"}
{"molecule": "N=C(N)c1ccc(-c2ccc(-c3ccc(C(=N)N)cc3)o2)cc1", "growth inhibition": "62% (inactive)"}
{"molecule": "O=c1oc2c/c(=C\\c3ccccc3)c(=O)c3cccc1c3-2", "growth inhibition": "96% (active)"}
{"molecule": "CCCCCCCC(=O)/C=C/c1ccc(C)cc1", "growth inhibition": "-47% (inactive)"}
{"molecule": "COc1ccc(CCC2(C)OCCC(C)O2)cc1", "note": "(centres undefined)", "growth inhibition": "76% (active)"}
{"molecule": "O=C(O)C(SC1=NNC2(C(=O)N1)c1ccccc1-c1ccccc12)SC1=NNC2(C(=O)N1)c1ccccc1-c1ccccc12", "growth inhibition": "93% (active)"}
{"molecule": "CC1(C)NNC(=S)NN1", "growth inhibition": "5% (inactive)"}
{"molecule": "O=C([O-])c1ccccc1[I+]c1ccc(C2CCCCC2)cc1", "growth inhibition": "45% (inactive)"}
{"molecule": "ClC1=C(Cl)C(Cl)(C(Cl)(Cl)Cl)C(Cl)=C1Cl", "growth inhibition": "98% (active)"}
{"molecule": "Cn1nc(N)c2cccnc21", "growth inhibition": "2% (inactive)"}
{"molecule": "CC(C)(C)c1ccc(-n2c3nc(=O)n(-c4ccccc4C(F)(F)F)c(=O)c-3cc3ccccc32)cc1", "growth inhibition": "98% (active)"}
{"molecule": "C/C(=N\\Nc1ccccn1)c1ccccn1", "growth inhibition": "98% (active)"}
{"molecule": "COc1ccc2c(C)cc(N/N=C(\\C)c3ccccn3)nc2c1", "growth inhibition": "67% (inactive)"}
{"molecule": "CC([NH-])C(=O)O.[Cu+2].[NH-]C(Cc1cnc[nH]1)C(=O)O", "note": "(centres undefined)", "growth inhibition": "-1% (inactive)"}
{"molecule": "COc1ccc(C)cc1NC(=O)ON=C1CCCCC1", "growth inhibition": "91% (active)"}
{"molecule": "Oc1c(N(Cc2ccccc2)Cc2ccccc2)ccc2cccnc12", "growth inhibition": "97% (active)"}
{"molecule": "Cc1ccc2[nH]c3cc4ccncc4cc3c2c1", "growth inhibition": "96% (active)"}
{"molecule": "Cc1ccc2nn(-c3ccc(O)cc3)nc2c1", "growth inhibition": "69% (inactive)"}
